SW480 rerep: DNA re-replication induction in SW480 cells | actives 1.8% (n = 340,000) | SW480 DNA re-replication, Hoechst DNA content imaging, 48 h | Potency, µM (top dose mostly 46.1 µM), actives largely listed as activators; note: nearly all actives have a fitted effect of over 55% in size
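Image-based DNA-content assay: after two days of treatment, nuclei were labelled with the DNA dye Hoechst and imaged, and hits were compounds raising the count of nuclei showing high fluorescence intensity.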
KCNH2 WT inh: KCNH2 (human, wildtype) channel inhibition | actives 0.37% (n = 340,000) | activity change, % at 1.84 µM | Q12809 | U2OS, BacMam KCNH2, thallium flux FluxOr; stronger effect = lower value;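 active = maximum activity change below -70%; inconclusive = maximum activity change between -70% and -50%; inactive = maximum activity change above -50%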
Target sequence (Q12809 whole entry, looked up): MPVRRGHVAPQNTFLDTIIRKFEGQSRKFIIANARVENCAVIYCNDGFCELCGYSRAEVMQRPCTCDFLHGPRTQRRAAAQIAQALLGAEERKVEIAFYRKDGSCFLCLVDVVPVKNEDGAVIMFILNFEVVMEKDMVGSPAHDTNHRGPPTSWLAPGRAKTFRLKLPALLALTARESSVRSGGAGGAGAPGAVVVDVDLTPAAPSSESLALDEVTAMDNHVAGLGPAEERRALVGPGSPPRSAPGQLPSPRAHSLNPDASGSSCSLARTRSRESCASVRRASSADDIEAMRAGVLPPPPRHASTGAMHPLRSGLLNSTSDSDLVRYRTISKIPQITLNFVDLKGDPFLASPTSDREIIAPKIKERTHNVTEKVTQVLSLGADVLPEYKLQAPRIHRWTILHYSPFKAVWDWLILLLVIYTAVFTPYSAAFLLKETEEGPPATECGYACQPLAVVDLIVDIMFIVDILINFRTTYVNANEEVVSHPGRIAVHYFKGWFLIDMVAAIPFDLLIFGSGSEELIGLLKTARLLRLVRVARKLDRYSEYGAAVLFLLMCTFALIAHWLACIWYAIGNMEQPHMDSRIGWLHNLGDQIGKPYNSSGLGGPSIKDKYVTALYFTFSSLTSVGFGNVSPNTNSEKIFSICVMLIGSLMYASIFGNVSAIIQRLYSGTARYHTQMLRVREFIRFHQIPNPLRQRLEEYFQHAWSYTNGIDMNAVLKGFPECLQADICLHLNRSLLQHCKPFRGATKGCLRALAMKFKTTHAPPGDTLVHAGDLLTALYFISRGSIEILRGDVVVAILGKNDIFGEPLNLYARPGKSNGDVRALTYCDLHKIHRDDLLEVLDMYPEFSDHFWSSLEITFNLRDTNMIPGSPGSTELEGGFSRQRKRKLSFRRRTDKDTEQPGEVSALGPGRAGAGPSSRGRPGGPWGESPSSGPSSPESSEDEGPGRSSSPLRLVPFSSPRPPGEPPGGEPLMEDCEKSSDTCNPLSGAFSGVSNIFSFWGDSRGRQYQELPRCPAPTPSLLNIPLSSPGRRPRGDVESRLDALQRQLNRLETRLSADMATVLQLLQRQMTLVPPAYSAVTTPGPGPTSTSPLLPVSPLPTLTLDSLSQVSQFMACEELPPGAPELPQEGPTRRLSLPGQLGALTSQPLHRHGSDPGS
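U2OS cells transduced with wild-type KCNH2 virus are loaded with FluxOr dye for 45 min, and thallium flux is measured in kinetic reads before and after stimulation buffer. Rate constants are normalized to DMSO controls.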
KB-V1 cytotox: KB-V1 MDR subline cytotoxicity; KB-V1 MDR cells viability, CellTiter-Glo, 72 h; Potency, µM (titrated, usually from 46.1 µM), most hits filed as cytotoxic; actives 3.4% (n = 400,000); note: nearly all actives have a fitted effect of over 60% in size
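Compound-treated KB-V1 multidrug-resistant cells, 72 h, 37 degrees C; viability by CellTiter-Glo. Fitted qHTS curves give the values.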
KB-3-1 cytotox: kills parental KB-3-1 adenocarcinoma cells | Potency, µM (series often up to 46.1 µM), hits mostly cytotoxic | KB-3-1 viability, CellTiter-Glo ATP luminescence, 72 h | actives 1.4% (n = 400,000); note: nearly all actives have a fitted effect of over 60% in size
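Here the drug-naive KB-3-1 line serves as comparator for MDR sub-line selectivity; cells received compound titrations, 72 h at 37 °C, then CellTiter-Glo readout.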
KCNH2 3.1 block: blocks the human KCNH2 3.1 channel isoform. U2OS KCNH2 3.1, thallium flux FluxOr; stronger effect = lower value. actives 0.95% (n = 340,000). activity change, % (tested at about 1.8 µM). AID 720553;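 active = maximum activity change below -70%; inconclusive = maximum activity change from -70% to -50%; inactive = maximum activity change above -50%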;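 note: thallium influx rate constant from kinetic fluorescence after stimulation buffer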
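Kinetic fluorescence (2 min after stimulation buffer) measures Tl+ influx through KCNH2 3.1 expressed by viral transduction in U2OS cells; the rate constant is normalized against DMSO controls serving as positive and negative references.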
MCF10A rerep: DNA re-replication induction in MCF 10a cells | MCF 10A DNA re-replication, Hoechst nuclear intensity, 48 h | Potency, µM (titrated, usually from 46.1 µM), most hits filed as activators | actives 2.9% (n = 350,000) | AID 624296; note: nearly all actives have a fitted effect of over 50% in size
A number is an active result; [ ] = dose if it differs, or a comment. Only some compounds are listed: those with a hit (about 7.6% of all), similar ones and a draw of the others. Unless noted, calls come from the whole dose curve; as a rule, active = well fitted curve in the direction sought with a large enough effect; inconclusive = small, poorly fitted or top-dose-only effect, or another doubt; inactive = no such curve, though single readings can be large; an effect the other way counts as inactive or inconclusive.

For CCOC(=O)c1sc2nc3c(cc2c1N)COC(C)(C)C3 the results were SW480 rerep inactive[9.22 µM], KCNH2 WT inh inactive, KB-V1 cytotox inactive, KB-3-1 cytotox inconclusive, KCNH2 3.1 block inactive and MCF10A rerep inconclusive.
Screening Cc1ccc(S(=O)(=O)N2CCN(C(=O)c3cc(-c4ccc(Br)cc4)n[nH]3)CC2)c(C)c1 returned KB-V1 cytotox inactive and KB-3-1 cytotox inactive.
Screening CCOc1ncccc1C(=O)Nc1ccc(OC)c(S(=O)(=O)N2CCCCC2)c1 returned SW480 rerep inactive, KCNH2 WT inh inactive, KB-V1 cytotox inconclusive, KB-3-1 cytotox inactive, KCNH2 3.1 block inactive and MCF10A rerep inactive.
COc1cc([C@H]2c3[nH]c4ccccc4c3C[C@H]3C(=O)N4[C@@H](c5cc(OC)c(OC)c(OC)c5)c5[nH]c6ccccc6c5C[C@H]4C(=O)N23)cc(OC)c1OC was read as SW480 rerep inconclusive, KCNH2 WT inh inactive, KB-V1 cytotox inactive, KB-3-1 cytotox inactive, KCNH2 3.1 block inactive and MCF10A rerep inconclusive.
`Cc1cccc(/C=N/NC(=O)c2cc(-c3cccnc3)nc3ccccc23)c1` gave SW480 rerep inactive, KCNH2 WT inh inactive, KB-V1 cytotox inactive, KB-3-1 cytotox inactive, KCNH2 3.1 block inactive and MCF10A rerep inactive.
Screening COCCCNC(=O)C1CCN(Cc2cc3ccccc3n2Cc2cccc(Cl)c2)CC1 returned KB-V1 cytotox inactive and KB-3-1 cytotox inactive.
For Cc1ccc2nc(-c3ccco3)c(Nc3ccccc3)n2c1 the results were SW480 rerep inconclusive, KCNH2 WT inh inactive, KB-V1 cytotox 10.3µM, KB-3-1 cytotox inactive, KCNH2 3.1 block inactive and MCF10A rerep inactive.
`OC[C@H]1O[C@@H](c2nc(-c3cccc4ccccc34)no2)[C@H](O)[C@@H]1O` gave KB-V1 cytotox inactive and KB-3-1 cytotox inactive.
CC1C(=O)N(Cc2ccccc2F)c2ccccc2N1C(=O)c1c(F)cccc1F (stereo unspecified) was read as SW480 rerep inactive, KCNH2 WT inh inactive, KB-V1 cytotox inactive, KB-3-1 cytotox inconclusive, KCNH2 3.1 block inactive and MCF10A rerep 21µM.
COC(=O)c1sccc1NC(=O)Cn1nnc(-c2ccc(C)cc2)n1 was read as SW480 rerep inactive, KCNH2 WT inh inactive, KB-V1 cytotox 21µM, KB-3-1 cytotox inactive, KCNH2 3.1 block inactive and MCF10A rerep inactive.
Screening CC(C)c1ccc(S(=O)(=O)/N=C2/C=C(Sc3ncn[nH]3)C(=O)c3ccccc32)cc1 returned SW480 rerep 10µM, KCNH2 WT inh inactive, KB-V1 cytotox inconclusive, KB-3-1 cytotox inactive, KCNH2 3.1 block inactive and MCF10A rerep 3.3µM.
COc1ccc(NC(=O)c2cc(Cl)ccc2NC(=O)c2ccco2)c(OC)c1 was read as SW480 rerep inactive[9.22 µM], KCNH2 WT inh -82, KB-V1 cytotox inactive, KB-3-1 cytotox inactive, KCNH2 3.1 block -70 and MCF10A rerep inconclusive.
For COc1ccc(NC(=O)c2cc(C3CCCCN3C(=O)c3cc(C(C)(C)C)nn3C)on2)c(C)c1 (stereo unspecified) the results were KB-V1 cytotox inactive and KB-3-1 cytotox inactive.
CC1(C)CC(=O)C2=C(C1)NC(SCC(=O)Nc1ccccc1)=C(C#N)C2c1ccco1 (stereo unspecified) was read as SW480 rerep inconclusive, KCNH2 WT inh inactive, KB-V1 cytotox inactive, KB-3-1 cytotox inactive, KCNH2 3.1 block inactive and MCF10A rerep 16µM.
`CCCCCc1ccc(S(=O)(=O)NCCc2ccncc2)cc1` gave SW480 rerep inactive, KCNH2 WT inh inactive, KB-V1 cytotox 3.3µM, KB-3-1 cytotox inconclusive, KCNH2 3.1 block inactive and MCF10A rerep inactive.
For CC(C)C[C@@H]1NC(=O)[C@H](Cc2ccccc2)N(C)C(=O)[C@H](C)NC(=O)c2ccccc2NC(=O)[C@H](Cc2ccc(O)cc2)N(C)C1=O the results were SW480 rerep inactive, KCNH2 WT inh inactive, KB-V1 cytotox inactive, KB-3-1 cytotox inactive, KCNH2 3.1 block inactive and MCF10A rerep inactive.
CCN1CCn2c3c(c4cc(Cl)ccc42)CCCC31 (stereo unspecified) was read as SW480 rerep inactive, KCNH2 WT inh inactive, KB-V1 cytotox inactive, KB-3-1 cytotox inactive, KCNH2 3.1 block inactive and MCF10A rerep inactive.
Screening CCCCC(CC)C(=O)Nc1cc(C(=O)NCCC)ccc1N1CCC2(CC1)CC(c1cccc(Br)c1)=NO2 (stereo unspecified) returned SW480 rerep inconclusive, KCNH2 WT inh -84, KB-V1 cytotox inactive, KB-3-1 cytotox inactive, KCNH2 3.1 block inconclusive and MCF10A rerep inactive.
c1ccc(-n2nnnc2Sc2ncnc3sc4c(c23)CCCC4)cc1 was read as SW480 rerep inconclusive, KCNH2 WT inh inactive, KB-V1 cytotox inactive, KB-3-1 cytotox inactive, KCNH2 3.1 block inactive and MCF10A rerep 20.6µM.
COc1ccc(CC(=O)O/N=C(\N)c2ccc(C)cc2)cc1 was read as SW480 rerep inactive, KCNH2 WT inh inactive, KB-V1 cytotox inactive, KB-3-1 cytotox inactive, KCNH2 3.1 block inactive and MCF10A rerep inactive.
`O=C1c2cnc3nc(SCc4cccc(Cl)c4)nn3c2CC2c3ccccc3CCN12` (stereo unspecified) gave SW480 rerep 2.6µM, KCNH2 WT inh inactive, KB-V1 cytotox inactive, KB-3-1 cytotox inactive, KCNH2 3.1 block inactive and MCF10A rerep 2.1µM.
For Cc1cc(C)c(NC(=O)C2CC(=O)N(Cc3ccccc3)C2)c(C)c1 (stereo unspecified) the results were SW480 rerep 16µM, KCNH2 WT inh inactive, KB-V1 cytotox inactive, KB-3-1 cytotox inactive, KCNH2 3.1 block inactive and MCF10A rerep inactive.
CCN1CCN(C(=O)Nc2cc(Cl)ccc2OC)CC1 was read as SW480 rerep inactive, KCNH2 WT inh inactive, KB-V1 cytotox inactive, KB-3-1 cytotox inactive, KCNH2 3.1 block inactive and MCF10A rerep 3.7µM.
Screening O=C(Nc1cccc([N+](=O)[O-])c1)c1cccc(C(=O)Nc2cccc([N+](=O)[O-])c2)c1 returned SW480 rerep inactive, KCNH2 WT inh inactive, KB-V1 cytotox inactive, KB-3-1 cytotox inactive, KCNH2 3.1 block inconclusive and MCF10A rerep inactive.
`CCOC(=O)N1CCN(S(=O)(=O)c2ccc(F)c(C(=O)Nc3ccc(C(C)C)cc3)c2)CC1` gave SW480 rerep inactive, KCNH2 WT inh inactive, KB-V1 cytotox 6.51µM, KB-3-1 cytotox inactive, KCNH2 3.1 block inactive and MCF10A rerep inactive.
For CC1(C(=O)NS(=O)(=O)Cc2ccccc2)CCN1C(=O)Cc1ccccc1 (stereo unspecified) the results were KB-V1 cytotox inactive and KB-3-1 cytotox inactive.
Screening CCOc1ccc(-c2nc(C)c(C(C)=O)n2O)cc1 returned SW480 rerep inactive, KCNH2 WT inh inactive, KB-V1 cytotox inactive, KB-3-1 cytotox inactive, KCNH2 3.1 block inactive and MCF10A rerep inactive.
CCOC(=O)[C@]12CCCC=C1N(Cc1ccc3c(c1)OCO3)C(=O)[C@H](CC(=O)NCCc1ccccc1OC)C2 was read as KB-V1 cytotox 23µM and KB-3-1 cytotox inconclusive.
`Cc1ccc(C)c(N2CCN(S(=O)(=O)c3ccc(C(=O)N(C)C)s3)CC2)c1` gave KB-V1 cytotox inactive and KB-3-1 cytotox inactive.
For CCOc1ccc(NC(=O)CN(C)C(=O)c2cn(-c3ccc(C)cc3)nc2-c2cccc(OC)c2)cc1OCC the results were SW480 rerep inactive, KCNH2 WT inh inactive, KB-V1 cytotox 5.8µM, KB-3-1 cytotox inactive, KCNH2 3.1 block inactive and MCF10A rerep inconclusive.
CC1=C(C(=O)Nc2cc(Cl)ccc2C)C(c2cccs2)n2ncnc2N1 (stereo unspecified) was read as KB-V1 cytotox inconclusive and KB-3-1 cytotox inactive.

Assay outcomes deposited in PubChem BioAssay by National Center for Advancing Translational Sciences (NCATS).
